# In PubChem BioAssay (NCI):
# The panel holds about 83,000 compounds, 20% with a hit somewhere; the sample as a whole holds those more often.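 A percent growth of 40 corresponds to 60% growth inhibition; 0 means no net growth; -100 means all cells died. Active threshold: below 10.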 Calls of active or inactive are those of the source.
# System: HL-60(TB) leukemia
# Experiment: NCI-60 one-dose screen, 48 h (100 = growth as untreated, 0 = no growth, -100 = all killed)
# Details: 10 µM unless noted
row,Structure (SMILES),growth
1,O=S(=O)(c1ccccc1)n1ccc(-c2ccc3c(c2)CCO3)n1,109% (inactive)
2,Cc1ccc2c(c1)=C/C(=C\c1cc(-c3ccccc3)[nH]c1O)C(=O)N=2,-4.3% (active)
3,O=C1SCN(Cc2ccccc2)CN1Cc1ccccc1,70.7% (inactive)
4,OCc1ccc(-c2ccc(-c3ccc(CO)s3)o2)s1,21.7% (inactive)
5,O=c1c2cc(F)ccc2sc2c(NCCO)nc3ccccc3c12,91.9% (inactive)
6,O=C(c1ccccc1)C(Sc1ccccc1)c1ccccc1 (stereo not drawn),84.1% (inactive)
7,Cc1ccc(Cl)cc1N1CCN(C(=O)[C@@H]2C[C@@H]2c2ccc(F)cc2)CC1,69.9% (inactive)
8,COC(=O)c1cc(O)c2cc3c(cc2c1-c1cc(OC)c(OC)c(OC)c1)OCO3,5.92% (active)
9,Cc1[nH]cnc1/C=C1\SC(N2CCCCC2)=NC1=O,96.4% (inactive)
10,COc1cc(/C=C2\C(=O)ON=C2C)cc(OC)c1OC,98.1% (inactive)
11,CC(=O)Nc1ccc(-n2cnc3cc(-c4ccc(OCCN5CCCCC5)cc4)ccc32)cc1,98.3% (inactive)
12,CN(C)CCCn1c2c(c3cc(-c4ccco4)ccc3c1=O)C(=O)c1ccccc1-2,93.1% (inactive)
13,CC(=O)O[C@H]1[C@H](CC#CC#CC[C@@H]2C[C@]3(C)[C@H]4CC=C5[C@H]6[C@@H](C)[C@H](C)CC[C@]6(C(=O)NCCN(CCN)CCN)CC[C@@]5(C)[C@]4(C)CC[C@H]3C(C)(C)[C@H]2OC(C)=O)C[C@]2(C)[C@H]3CC=C4[C@H]5[C@@H](C)[C@H](C)CC[C@]5(C(=O)NCCN(CCN)CCN)CC[C@@]4(C)[C@]3(C)CC[C@H]2C1(C)C,34.2% (inactive)
